Assay outcomes as filed in PubChem BioAssay.
This is a sample that favours compounds with a hit; in the whole collection about 18% have one here.
TDP1 block – TDP1 (human) enzyme inhibition. Q9NUW8. Potency, µM (series often up to 130 µM), actives largely listed as inhibitors. 350,000 tested, 0.28% active. recombinant TDP1, AlphaScreen DNA substrate cleavage; also: nearly all actives have a fitted effect of over 40% in size
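Signal: AlphaScreen proximity between streptavidin donor and anti-FITC acceptor beads on intact substrate. Reaction: Tdp1 1 nM, substrate 15 nM final, 5 min RT after 15 min compound preincubation.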
Six1-Eya2 blk – blocks human Six1 binding to Eya2 | activity change, % (test concentration not listed) | AID 651725 | Q15475+O00167 | AlphaScreen GST-Six1/His-Eya2 binding, biochemical; stronger effect = lower value | 360,000 tested, 0.56% active; in the data active = activity change below about -65%; inconclusive = mostly about -30% to -63%
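AlphaScreen luminescence read after one hour at 37 °C in darkness. Pin-transferred compounds met GST-Six1 and His-Eya2 protein (5X stock 250 nM/500 nM) plus glutathione donor and Ni-chelate acceptor beads (5X, 50 ug/mL).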
TDP1 cell CPT – growth inhibition of DT40 Tdp1-/-;hTDP1 cells with camptothecin (screen for TDP1 inhibitors) | 420,000 tested, 12% active | chicken DT40 Tdp1-/-;hTDP1 cells + 20 nM CPT, ATP luminescence, 48 h | AID 686979 | Potency, µM (doses to about 46.2 µM), usual class: inhibitors; also: nearly all actives have a fitted effect of over 55% in size
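Chicken DT40 Tdp1-/- cells complemented with human TDP1, 400 cells/well, exposed to compounds plus 20 nM camptothecin for at least 48 h at 37 C; viability read as ATP content by CellTiter-Glo luminescence.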
TDP1 cell noCPT – qHTS for Inhibitors of human tyrosyl-DNA phosphodiesterase 1 (TDP1): qHTS in cells in absence of CPT. DT40 Tdp1-/- hTDP1 cells, no CPT, ATP luminescence, 48 h. Potency, µM (titrated, usually from 46.2 µM), most hits filed as inhibitors. 420,000 tested, 15% active; also: nearly all actives have a fitted effect of over 55% in size
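Seeded 400 DT40-hTDP1 cells/well (vehicle DMSO, no 20 nM CPT); pinned compounds; ≥48 hr at 37 °C; CellTiter-Glo luminescence as viability measure.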
IL1B secr inh – inhibitors of inflammasome signaling (IL-1 beta secretion); 360,000 tested, 4.7% active; activity change, % at 57.5 µM; AID 743279; THP-1 LPS/ATP IL-1B secretion, AlphaLISA, 16 h; stronger effect = lower value; in the data active = activity change below about -50%; inconclusive = mostly about -30% to -49%
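THP-1 cells pretreated 1 hr with compounds (up to 57.5 uM final), then stimulated with LPS (250 ng/mL final) plus ATP (1.25 mM final); secreted IL-1B measured by AlphaLISA after 16 hr, decreased signal indicating inhibition.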
CtBP-E1A blk – blocks the CtBP interaction with E1A; AlphaScreen GST-E1A/His-CtBP binding, 1536-well; stronger effect = lower value; activity change, % (no concentration beside the values); 340,000 tested, 0.49% active; in the data active = activity change below about -65%; inconclusive = mostly about -30% to -63%
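AlphaScreen with 125 nM GST-E1A and 125 nM His-CtBP (5X stocks) in Tris pH 8.0, 300 mM NaCl, BSA, Tween 20, TCEP. Compounds preincubated 2 h at 37 deg C, then glutathione donor/nickel acceptor beads added for 1 h at 37 deg C in dark.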
Each line names hits and unclear results; the compound was inactive in the other large screens. Unless noted, calls follow the shape of the dose curve; as a rule, active = well fitted curve in the direction sought with a large enough effect; inconclusive = small, poorly fitted or top-dose-only effect, or another doubt; inactive = no such curve, though single readings can be large; an effect the other way counts as inactive or inconclusive.

c1ccc(NNc2ccccc2)cc1	none (no result: Six1-Eya2 blk, TDP1 cell CPT, TDP1 cell noCPT, IL1B secr inh, CtBP-E1A blk)
O=S(=O)(c1ccccc1C(F)(F)F)N1CCN(c2ncnc3sccc23)CC1	TDP1 cell CPT 15µM, TDP1 cell noCPT 8.2µM, IL1B secr inh -62
COCCCN1Cc2ccccc2C1=N	none
C[C@H]1CN([C@@H](C)CO)C(=O)c2cc(NC(=O)C3CCCCC3)ccc2O[C@H]1CN(C)Cc1ccc(-c2ccccc2)cc1	TDP1 cell CPT inconclusive, TDP1 cell noCPT inconclusive
N#Cc1cc2c(nc1SCC(=O)Nc1ccc(Cl)c(C(F)(F)F)c1)C1CCN2CC1	TDP1 cell CPT 21µM, TDP1 cell noCPT 12µM (no result: Six1-Eya2 blk, IL1B secr inh, CtBP-E1A blk)
COc1ccc(C(c2nnnn2-c2ccc(OC)cc2)N2CCC3(CC2)C(=O)NCN3c2ccccc2)cc1 (centres undefined)	TDP1 cell CPT inconclusive, TDP1 cell noCPT inconclusive, IL1B secr inh inconclusive (no result: TDP1 block)
CN1CCN(c2nc(Cl)ncc2F)CC1	none
COc1ccccc1/C=N/N=C(/N)N[N+](=O)[O-]	none
CCCCNC(=O)c1cc(-c2cccnc2)nc2ccc(S(=O)(=O)NCCCC)cc12	TDP1 cell CPT 20.6µM, TDP1 cell noCPT inconclusive (no result: Six1-Eya2 blk, IL1B secr inh, CtBP-E1A blk)
C[C@@H]1CCCCO[C@@H](CN(C)S(=O)(=O)c2ccc(F)cc2)[C@@H](C)CN([C@H](C)CO)C(=O)c2cc(N(C)C)ccc2O1	TDP1 cell CPT inconclusive, TDP1 cell noCPT 21µM (no result: TDP1 block)
C[C@]12CC[C@H]3[C@@H](CCC4=C(Cl)C(=O)CC[C@@]43C)[C@@H]1CC[C@@H]2O	TDP1 cell noCPT inconclusive (no result: TDP1 block, Six1-Eya2 blk, IL1B secr inh, CtBP-E1A blk)
CC(C)CN1CC2(CCN(C(=O)Oc3ccccc3)CC2)C1	none (no result: TDP1 block, Six1-Eya2 blk, IL1B secr inh, CtBP-E1A blk)
N#Cc1cc2c(nc1SCC(=O)Nc1ccc(C(F)(F)F)cc1)C1CCN2CC1	TDP1 cell CPT 13µM, TDP1 cell noCPT 23µM (no result: Six1-Eya2 blk, IL1B secr inh, CtBP-E1A blk)
COc1ccc(S(=O)(=O)N2CCN(C(=O)c3ccc(COc4ccccc4)o3)CC2)cc1	TDP1 cell CPT inconclusive, TDP1 cell noCPT inconclusive (no result: TDP1 block)
Cc1cc(C(=O)C[N+]23CCN(CC2)CC3)c(C)n1-c1ccc(Br)cc1	none
O=C(C1CC(=O)N(c2ccc(F)c(Cl)c2)C1)N1CCC2(CC1)OCCO2 (centres undefined)	TDP1 cell CPT inconclusive
O=C(Nc1ccc(Cl)cc1)Nc1ccc(Cl)c(C(F)(F)F)c1	TDP1 cell CPT 4.7µM, TDP1 cell noCPT 3.3µM (no result: TDP1 block, Six1-Eya2 blk, IL1B secr inh, CtBP-E1A blk)
O=C1NC(=O)N(Cc2ccccc2)C(=O)C1Cc1ccccc1 (centres undefined)	TDP1 cell noCPT 8.2µM (no result: TDP1 block)
ClCCOCCCl	TDP1 cell noCPT inconclusive
O=C(CCN1CCN(CCO)CC1)N1c2ccccc2Sc2ccc(C(F)(F)F)cc21	TDP1 cell CPT inconclusive, TDP1 cell noCPT 23.1µM, IL1B secr inh inconclusive
N#Cc1cc2c(nc1SCC(=O)Nc1ccc(Cl)cc1)C1CCN2CC1	TDP1 cell CPT inconclusive, TDP1 cell noCPT inconclusive
CCn1c(O)c(N=Nc2ccc(S(=O)(=O)N3CCOCC3)cc2)c(=O)n(CC)c1=S	IL1B secr inh -84
COc1ccc(CCNC2CCCCC2)cc1OC	none
COCCCOc1ccnc(CS(=O)c2nc3ccccc3[nH]2)c1C (centres undefined)	TDP1 cell CPT 24µM, TDP1 cell noCPT inconclusive
O=C1NC(=S)NC(=O)C1Cc1ccccc1	none (no result: TDP1 block)
Cc1cccc(C)c1-n1nnnc1C(c1cccs1)N1CCC2(CC1)C(=O)NCN2c1ccccc1 (centres undefined)	TDP1 cell CPT 15µM, TDP1 cell noCPT 15µM (no result: TDP1 block)
O=C(Cn1ncc2ccsc2c1=O)N1CCC2(CC1)OCCO2	none
COc1cccc(C(=O)C2CCCN(Cc3cccc(C)n3)C2)c1 (centres undefined)	TDP1 cell CPT 18µM, TDP1 cell noCPT 16µM (no result: CtBP-E1A blk)
